# Measurements from the OligoGym collection.
# Biological target: EIF3K
# Test: pooled miR-30 sensor sort-seq; sequence = guide strand
# Settings: shRNA
# Note: reference of the scale not given here.
row,Sequence,sensor-assay potency score (higher = more potent)
1,TTGATGTGCCTGGTCGATCATG,-1.46
2,TAAACTTTCGGACAGAGTCTTC,-0.691
3,TTGGCTACAGATGAAGATCTGC,0.0721
4,TATACCTTCCAAGAGGTCCATG,-1.12
5,TACCCTTGAGCAACTTGCCCAC,-0.487
6,TTGCACAGGGTGAAGTCTGTGT,-0.115
7,TGATGCTGGACACACTGTCAAA,-1.61
8,ATCTTCTCCACAATGTTCTTGG,-0.584
9,TTCTCCACAATGTTCTTGGGTT,-0.486
10,TTCTTGATGTGCCTGGTCGATC,-1.05
11,TATTTGCTCATCCACACCTTTA,-1.23
12,TACAGATGAAGATCTGCCCCGA,0.0464

# Biological target: EIF3M
# Test: as above
# Settings: shRNA
row,Sequence,sensor-assay potency score (higher = more potent)
1,TTGTCCTCTGTGTAACTTCCGA,-0.798
2,TGAAGCAGCATCACTCTTCTTA,0.0165
3,ATCTTCTTCACTGATGTCGATG,-1.42
4,TTGCTTAACAACTGCAGTCTCA,-0.8
5,AACATCATCAGCTCCAATCTGA,0.0943
6,TACAGGAGTATTCTTATCCATC,-1.23
7,TTTTCTAACTTGATCCAGCTCA,-0.0518
8,TTAACAACTGCAGTCTCAGAGA,-0.725
9,TAAAGTAGTCTTAAAAGGGTGT,0.205
